The values that follow come from PubChem BioAssay (NCATS).

Test [1] has as its target Rap guanine nucleotide exchange factor 3 (Homo sapiens) (UniProt O95398). The test is described as follows: Confirmatory qHTS for agonist of cAMP-regulated guanine nucleotide exchange factor 3 (EPAC1) (AID 1645881).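 Note: EPAC1 catalysed release of BODIPY-GDP from Rap1B seen as fluorescence loss; 100% = effect of cAMP agonist control; nearly all actives have a fitted effect of over 75% in size.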 Background: Quantitative high-throughput screening tests each substance at several concentrations.
Test [2] has as its target Rap guanine nucleotide exchange factor 4 (Homo sapiens) (UniProt Q8WZA2). The experiment in a line: Confirmatory qHTS for agonist of cAMP-regulated guanine nucleotide exchange factor 4 (EPAC2) (AID 1645884).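 Note: nucleotide exchange releases bodipy-GDP from Rap1 and this lowers its fluorescence; % is set by controls: 0 for no effect and ±100 for the full control effect; nearly all actives have a fitted effect of over 65% in size.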
Test [3] shares this target. The test is described as follows: Confirmatory qHTS for antagonist of cAMP-regulated guanine nucleotide exchange factor 4 (EPAC2) (AID 1645885). For activity change, negative = inhibition: % is set by controls: 0 for no effect and ±100 for the full control effect. Note: nearly all actives have a fitted effect of over 25% in size. Note: potency is the fitted concentration of half-maximal effect.
In test [4] the target is Rap guanine nucleotide exchange factor 3 (Homo sapiens) (UniProt O95398). The test is described as follows: Counterscreen qHTS for antagonist of cAMP-regulated guanine nucleotide exchange factor 3 (EPAC1) (AID 1645888). Note: % of control where 0% means no effect. An outline of the steps: (§1)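 Measured: fluorescence of BODIPY-GDP bound to Rap1B, which falls as exchange proceeds. Conditions include 50 uM competing GDP, 5 and 30 min reads, and a later cAMP challenge for antagonist detection.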
Chain of Rap guanine nucleotide exchange factor 3 (Homo sapiens) (O95398 whole entry, looked up): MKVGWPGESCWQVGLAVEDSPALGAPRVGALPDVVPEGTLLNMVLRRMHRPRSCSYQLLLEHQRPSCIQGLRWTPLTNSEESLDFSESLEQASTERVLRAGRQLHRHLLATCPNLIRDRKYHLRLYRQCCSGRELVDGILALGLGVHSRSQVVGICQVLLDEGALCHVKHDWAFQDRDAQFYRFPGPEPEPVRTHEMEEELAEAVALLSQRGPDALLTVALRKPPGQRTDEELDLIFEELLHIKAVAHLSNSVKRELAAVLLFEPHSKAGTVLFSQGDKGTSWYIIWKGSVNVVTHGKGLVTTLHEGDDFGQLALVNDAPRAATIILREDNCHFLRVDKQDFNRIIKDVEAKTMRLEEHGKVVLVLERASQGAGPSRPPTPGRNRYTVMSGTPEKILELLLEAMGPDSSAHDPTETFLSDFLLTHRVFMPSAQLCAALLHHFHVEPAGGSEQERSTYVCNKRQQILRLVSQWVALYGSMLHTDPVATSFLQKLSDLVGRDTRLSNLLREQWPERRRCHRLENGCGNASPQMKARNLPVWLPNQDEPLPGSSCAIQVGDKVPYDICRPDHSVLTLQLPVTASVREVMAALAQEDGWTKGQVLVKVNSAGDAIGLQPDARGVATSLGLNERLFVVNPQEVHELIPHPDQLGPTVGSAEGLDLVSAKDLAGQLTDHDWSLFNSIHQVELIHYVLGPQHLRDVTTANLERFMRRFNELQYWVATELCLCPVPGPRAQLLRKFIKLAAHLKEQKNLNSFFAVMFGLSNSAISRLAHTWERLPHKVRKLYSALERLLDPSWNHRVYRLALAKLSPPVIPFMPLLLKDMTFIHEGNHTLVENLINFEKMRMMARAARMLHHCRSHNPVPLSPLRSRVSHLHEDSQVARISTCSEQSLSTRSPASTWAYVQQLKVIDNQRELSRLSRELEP
On the technique in general: The purpose of a counterscreen is to sort out artefacts and off-target activity.

The target is the same in test [5]. The test is described as follows: Counterscreen qHTS for agonist of cAMP-regulated guanine nucleotide exchange factor 3 (EPAC1) (AID 1645889). Note: % of control where 0% means no effect; nearly all actives have a fitted effect of over 40% in size. An outline of the steps:
as §1

A short description of test [6]: AP1 Signaling Pathway (AID 357; active = well fitted curve in either direction with a large enough effect, not every such curve was filed as active;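 note: ME-180 reporter cells stimulated with EGF at its EC50 level; % is set by controls: 0 for no effect and ±100 for the full control effect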). The conditions noted are these: ME-180 (cervical carcinoma) AP-1-bla reporter, EGF-induced, beta-lactamase ratio, 5 h; at 7.69 µM (top of the series) unless noted. In outline:
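A ratiometric CCF4 readout (405 nm excitation; 460 and 530 nm emission) quantified AP-1-driven beta-lactamase in ME-180 cells after 5 h with compound and EC50 EGF; AC50 values were derived for activators and inhibitors.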

The nature of test [7]: NFAT Signaling Pathway (AID 444; active = well fitted curve in either direction with a large enough effect, not every such curve was filed as active;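 note: carbachol stimulus at about its EC50 of 1 µM final; % is set by controls: 0 for no effect and ±100 for the full control effect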). The conditions noted are these: Jurkat NFAT-bla M1, carbachol, beta-lactamase ratio, 5 h; at 7.69 µM (top of the series) unless noted. An outline of the steps:
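Jurkat cells carrying an NFAT-driven β-lactamase reporter and co-transfected muscarinic M1 receptor were treated with compound plus carbachol (1 uM final, an EC50 level) for 5 h at 37 °C. CCF4 loading followed for 1 h at RT; 460/530 nm ratio gave %activity.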

Test [8] in a line: Stat Signaling Pathway (AID 446; active = well fitted curve in either direction with a large enough effect, not every such curve was filed as active;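 note: ME-180 cervical cancer cells given 40 pM IL-6 alongside compound; SIE-controlled beta-lactamase reporter measured as 460/530 nm FRET emission ratio; % is set by controls: 0 for no effect and ±100 for the full control effect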). An outline of the steps:
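ME-180 cells carrying a SIE-driven beta-lactamase reporter are stimulated with 40 pM IL-6 for 5 h at 37C in the presence of compound. The 460/530 nm FRET substrate ratio is read after 2.5 h at RT. Data are normalised to 300 pM IL-6 and to 125 nM JAK inhibitor controls.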

For test [9], the target named is Glucocorticoid receptor (Homo sapiens) (UniProt P04150). The test is described as follows: GR-GFP Redistribution (AID 450;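 active = compounds whose dose series gives a full or clear partial fitted curve of increased nuclear translocation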; note: potency is the fitted concentration of half-maximal effect). The conditions noted are these: U2OS GR-GFP nuclear translocation, laser cytometry, 2 h.
Chain of Glucocorticoid receptor (Homo sapiens) (P04150 whole entry, looked up): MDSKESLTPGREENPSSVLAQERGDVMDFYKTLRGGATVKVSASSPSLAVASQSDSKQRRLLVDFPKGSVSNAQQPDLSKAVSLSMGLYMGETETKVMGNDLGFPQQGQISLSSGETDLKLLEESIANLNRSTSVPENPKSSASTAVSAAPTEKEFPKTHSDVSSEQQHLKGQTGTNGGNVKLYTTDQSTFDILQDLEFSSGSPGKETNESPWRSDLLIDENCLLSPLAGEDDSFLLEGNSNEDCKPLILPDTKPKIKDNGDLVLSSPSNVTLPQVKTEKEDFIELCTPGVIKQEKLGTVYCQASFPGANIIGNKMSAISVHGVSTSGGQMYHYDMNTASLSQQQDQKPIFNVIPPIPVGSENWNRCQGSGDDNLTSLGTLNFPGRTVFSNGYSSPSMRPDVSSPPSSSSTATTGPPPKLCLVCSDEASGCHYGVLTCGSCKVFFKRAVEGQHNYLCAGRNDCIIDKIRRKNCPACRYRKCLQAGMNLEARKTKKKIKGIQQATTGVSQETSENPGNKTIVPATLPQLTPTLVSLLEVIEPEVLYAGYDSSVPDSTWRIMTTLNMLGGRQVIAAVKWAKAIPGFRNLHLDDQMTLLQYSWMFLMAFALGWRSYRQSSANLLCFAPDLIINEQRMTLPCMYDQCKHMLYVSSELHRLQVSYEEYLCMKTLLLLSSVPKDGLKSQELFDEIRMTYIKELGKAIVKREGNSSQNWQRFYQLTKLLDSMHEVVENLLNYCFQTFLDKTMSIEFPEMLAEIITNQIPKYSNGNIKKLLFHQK

Unmarked numbers belong to inactive results. Results filed as inconclusive are left out. Activity calls are given as the source filed them. Unless noted, calls come from the whole dose curve; as a rule, active = well fitted curve in the direction sought with a large enough effect; inconclusive = small, poorly fitted or top-dose-only effect, or another doubt; inactive = no such curve, though single readings can be large; an effect the other way counts as inactive or inconclusive.

Chain of Rap guanine nucleotide exchange factor 4 (Homo sapiens) (Q8WZA2 whole entry, looked up): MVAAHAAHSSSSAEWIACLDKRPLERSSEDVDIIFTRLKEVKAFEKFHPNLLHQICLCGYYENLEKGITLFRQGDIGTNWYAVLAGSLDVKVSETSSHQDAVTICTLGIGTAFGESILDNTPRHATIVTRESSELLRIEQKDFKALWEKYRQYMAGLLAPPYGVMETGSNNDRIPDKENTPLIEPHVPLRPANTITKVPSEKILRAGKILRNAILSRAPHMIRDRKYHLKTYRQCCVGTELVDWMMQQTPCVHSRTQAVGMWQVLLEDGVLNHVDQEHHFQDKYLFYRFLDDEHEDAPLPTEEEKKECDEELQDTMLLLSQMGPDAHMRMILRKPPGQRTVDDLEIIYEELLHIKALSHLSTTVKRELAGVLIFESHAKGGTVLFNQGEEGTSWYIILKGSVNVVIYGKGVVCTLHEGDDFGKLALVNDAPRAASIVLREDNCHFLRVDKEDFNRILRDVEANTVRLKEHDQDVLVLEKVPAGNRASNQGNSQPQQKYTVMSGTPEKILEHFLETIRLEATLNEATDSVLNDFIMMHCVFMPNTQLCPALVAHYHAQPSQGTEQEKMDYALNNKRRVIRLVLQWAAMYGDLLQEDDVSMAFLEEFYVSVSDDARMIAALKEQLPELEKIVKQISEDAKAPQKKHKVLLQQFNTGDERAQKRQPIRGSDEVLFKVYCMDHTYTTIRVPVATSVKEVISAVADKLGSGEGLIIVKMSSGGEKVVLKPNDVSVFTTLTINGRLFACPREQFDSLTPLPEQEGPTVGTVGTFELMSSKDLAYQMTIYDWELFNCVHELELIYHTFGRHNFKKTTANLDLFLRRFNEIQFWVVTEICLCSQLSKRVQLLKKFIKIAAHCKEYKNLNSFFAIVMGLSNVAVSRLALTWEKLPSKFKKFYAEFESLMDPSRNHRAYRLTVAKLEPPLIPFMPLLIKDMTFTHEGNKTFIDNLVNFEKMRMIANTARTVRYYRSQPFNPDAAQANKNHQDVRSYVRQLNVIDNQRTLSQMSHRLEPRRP

On to `COc1ccc2oc(C(=O)Nc3ccc(N4CCOCC4)cc3)c(C)c2c1`, for which the Potency entry in test [1] and in test [3] was “inactive” each time. Moreover, the activation in test [2] was -0.0841% [at 17.1 µM, percent relative to cAMP agonist control]; in [5], 8.1% [at 30.8 µM]. Moreover, the activity change, negative = inhibition in test [4] was 7.62% [at 30.8 µM].

Regarding `C=Cc1ccc(Cn2nc(-c3ccccc3)ccc2=O)cc1`, the Potency result in test [1] and in test [3] was “inactive” in each case. Moreover, the activation in test [2] was -8.97% [at 17.1 µM, percent relative to cAMP agonist control]; in [5], 15.7% [at 30.8 µM]. In addition, the activity change, negative = inhibition in [4] is -16.6% [at 30.8 µM].

Turning to `Cc1ccc2nc3sc(C(=O)Nc4c(C)[nH]c(=O)[nH]c4=O)c(N)c3cc2c1`, the Potency result in [1] and in [3] was “inactive” each time. Also, the activation in [2] is 4.59% [at 17.1 µM, percent relative to cAMP agonist control]; in test [5], 5.21% [at 30.8 µM]. In addition, the activity change, negative = inhibition in test [4] is 2.13% [at 30.8 µM].

For `N#CC1=C(N)Oc2cc(N)ccc2C1c1ccc(Cl)cc1` (centres undefined), the Potency result in [1], in [2], in [4] and in [5] was “inactive” in each case. In addition, the Potency in test [3] was 47.8 µM (active).

Take `CCC(=C(c1ccc(OC)cc1)c1ccc(OC)cc1)c1cn(CC(O)CN2CCN(C)CC2)c2ccccc12` (centres undefined): the Potency result in test [1] and in test [3] was “inactive” in each case. Also, the activation in test [2] was 8.96% [at 17.1 µM, percent relative to cAMP agonist control]; in test [5], 25.5% [at 30.8 µM]. For the same compound, in [4], the activity change, negative = inhibition was -21.5% [at 30.8 µM].

For the compound `CCOC(=O)c1ccccc1NC(=O)CSc1nc2c(sc(=S)n2CC)c(=O)[nH]1`, the Potency result in [1] and in test [3] was “inactive” each time. In addition, the activation in [2] is 5.86% [at 17.1 µM, percent relative to cAMP agonist control]; in test [5], 10.2% [at 30.8 µM]. Besides, the activity change, negative = inhibition in test [4] was -2.38% [at 30.8 µM].

As for `Cc1nn(-c2ccc(F)cc2)c(-n2cccc2)c1C(=O)N1CCN(c2ccc(F)cc2)CC1`, the Potency entry in test [1], in test [2], in [4] and in test [5] was “inactive” in each case. In test [3], the outcome is “inactive [at 12.7 µM]”.

For `COc1ccc(N(CC(=O)NC2CCCCCCC2)S(=O)(=O)c2c(C)nn(C)c2C)cc1`, the Potency result in test [1], in test [2], in [3], in test [4] and in test [5] was “inactive” in each case.

For the compound `NS(=O)(=O)c1ccc(Nc2nc(-c3cccc([N+](=O)[O-])c3)cs2)cc1`, the Potency entry in [1] and in test [3] was “inactive” each time. For the same compound, the activation in test [2] is 3.15% [at 17.1 µM, percent relative to cAMP agonist control]; in test [5], 15.6% [at 30.8 µM]. Also, the activity change, negative = inhibition in [4] is -4.36% [at 30.8 µM].

For the compound `CCCn1nc([N+](=O)[O-])c(C(C#N)c2nc3ccccc3o2)c(Cl)c1=O` (centres undefined), the Potency result in [1], in test [2], in test [4] and in test [5] was “inactive” in each case. In addition, the Potency in test [3] was 37.9 µM (active).

Take `CCOc1ncccc1C(=O)OC(C)C(=O)Nc1ccc(Cl)cn1` (centres undefined): in [1], the Potency entry is “inactive”. In addition, the activation in [2] was 7.63% [at 17.1 µM, percent relative to cAMP agonist control]; in test [5], 15.5% [at 30.8 µM]. Further, the Potency in test [3] is 0.213 µM (active). Also, the activity change, negative = inhibition in [4] is -16.3% [at 30.8 µM].

As for `O=C(NCC(c1ccco1)N1CCCCC1)c1cccc(NS(=O)(=O)c2ccc(Br)cc2)c1` (centres undefined), the Potency result in [1] and in test [3] was “inactive” in each case. In addition, the activation in test [2] was -6.31% [at 17.1 µM, percent relative to cAMP agonist control]; in [5], 29.4% [at 30.8 µM]. The activity change, negative = inhibition in test [4] was -11.8% [at 30.8 µM].

Regarding `COc1ccc(S(=O)(=O)Nc2ccccc2SC)cc1C`, the Potency entry in test [1], in test [2], in [4] and in test [5] was “inactive” in each case. For the same compound, the Potency in test [3] is 10.7 µM (active).

For `CCc1noc(C)c1C(=O)N1CCCSC1=Nc1ccccc1Cl`, the Potency result in test [1] and in test [3] was “inactive” in each case. Also, the activation in test [2] was 0.52% [at 17.1 µM, percent relative to cAMP agonist control]; in test [5], -1.65% [at 30.8 µM]. Besides, the activity change, negative = inhibition in [4] is -10.8% [at 30.8 µM].

For the compound `CCCC(=O)Oc1c(S(=O)(=O)c2ccc(C)cc2)c(C)nn1C(C)(C)C`, the Potency entry in [1] and in [3] was “inactive” in each case. The activation in test [2] was 12.6% [at 17.1 µM, percent relative to cAMP agonist control]; in [5] it was 5.13% [at 30.8 µM]. In test [4], the activity change, negative = inhibition is -10.7% [at 30.8 µM].

Turning to `Cn1cc(S(=O)(=O)Nc2cccc(F)c2)c(=O)n(C)c1=O`, the Potency entry in test [1] and in test [3] was “inactive” throughout. In addition, the activation in [2] was 0% [at 17.1 µM, percent relative to cAMP agonist control]; in test [5] it was -7.11% [at 30.8 µM]. The activity change, negative = inhibition in test [4] was -13.5% [at 30.8 µM].

As to `COc1cc(/C=C(\C#N)c2nc3ccc(C)cc3[nH]2)ccc1OCc1ccc(C)cc1`, the Potency result in test [1], in test [2], in [3], in [4] and in [5] was “inactive” each time.

On to `CCOC(=O)C1CCCN(c2nc3ccccc3nc2C(C#N)C(=O)OC(C)C)C1` (centres undefined), for which the results for the activity change, negative = inhibition in test [6], in test [7] and in [4] were -3.2% [at 17.2 µM], -22.1% [at 17.2 µM] and 0.815% [at 30.8 µM], respectively. Also, in test [8], the compound was called inactive. Also, in [9], the Potency was over 20.6 µM. Besides, the Potency result in [1] and in [3] was “inactive” each time. The activation in test [2] is 6.19% [at 17.1 µM, percent relative to cAMP agonist control]; in [5] it was 36.1% [at 30.8 µM].

`O=C1CC(c2c(F)cccc2Cl)c2c(ccc3ccccc23)N1` (centres undefined): the Potency entry in test [1], in test [2], in test [3], in test [4] and in [5] was “inactive” in each case.

As for `O=c1cc(-c2c(O)c3ccccc3n(Cc3ccccc3)c2=O)[nH][nH]1`, the Potency entry in test [1], in [2], in test [3], in test [4] and in test [5] was “inactive” throughout.
